This passage reports Inhibition results from ChEMBL document CHEMBL1157539, “Thousands of chemical starting points for antimalarial lead identification” (Nature, 2010).

Usually Inhibition stands for the change of the read-out against control, counted positive when it falls. Lower therefore signals a response near the control.

One assay relates to Plasmodium falciparum. The assay can be described thus: GSK_TCMDC: Inhibition of Plasmodium falciparum 3D7 in whole red blood cells, using parasite LDH activity as an index of growth. Test compounds present at 2uM. The assay is classed as functional.
Molecule `CC(=O)Nc1ccc(OCCN(CC(C)C)c2ccc(C(F)(F)F)c(C#N)c2)c(Cl)c1` displayed an Inhibition of 96%. Still for that read-out and setting: the figure for `Cc1ccc(NC(=O)c2ccc(CN3CCCN(CCC(C)C)CC3)cc2)cc1F.O=C(O)C(F)(F)F` is 91%.

`Cl.N=c1n(Cc2ccccc2)c2ccccc2n1CC(O)c1ccc(Cl)cc1` (stereo not drawn) gave an Inhibition of 96%.

A further assay has as its system Plasmodium falciparum. Kind of assay: GSK_TCMDC: Inhibition of Plasmodium falciparum Dd2 in whole red blood cells, using parasite LDH activity as an index of growth. Test compounds present at 2uM. The assay is classed as functional.
`CC(C)c1ccc(CN2CCC(CNC(=O)c3cc(-c4ccccc4F)cs3)C2)cc1.O=C(O)C(F)(F)F` (stereo not drawn) registered an Inhibition of 29%. `O=C(O)C(F)(F)F.c1cc(CNCC2CCN(CC3CCCCC3)CC2)cc(-n2ccnc2)c1`: the Inhibition came out at 99%. Still for that read-out and setting: as for `CC1(C)CC(=O)c2c(O)cc(OCc3ccncc3)cc2O1.Cl`, the figure is 47%; as for `CCOc1cc(NC(=O)Nc2ccnc3ccccc23)cc(OC)c1.Cl`, 73%. As for `C=CCNS(=O)(=O)c1ccc(NC(=O)C(C)Oc2ccc([N+](=O)[O-])cc2)cc1` (stereo not drawn), the Inhibition is reported as 100%.

Turning to `Cc1cc(C(F)(F)F)cc(-n2ncc(-c3ccc(C(=O)NCc4ccccc4N)cc3)c2N)n1.O=C(O)C(F)(F)F`, the Inhibition was 89%. Still for that read-out and setting: the figure for `Oc1ccc2[nH]c(-c3cccc(F)c3)nc2c1CN1CCC(O)(c2ccccc2)CC1` is 72%; for `COCCNCc1cccc(C#Cc2cc3ncnc(Nc4ccc(OCc5cccc(F)c5)c(Cl)c4)c3s2)n1` it is 52%; for `COCCN(C(=O)Cc1cccs1)C(C(=O)NCc1ccc(OC)cc1)c1ccc(C(C)C)cc1` (stereo not drawn) it is 59%.

As for `O=C(O)C(F)(F)F.O=S(=O)(NCCN1CCCC1)c1ccc(-c2ccc(CNCc3ccsc3)cc2)s1`, the Inhibition came to 40%.

`CN(Cc1ccccc1)C1CCN(c2cc(NC(=O)c3cccc(F)c3)ccn2)CC1.O=C(O)C(F)(F)F` had an Inhibition of 3%. On the same count and under the same terms, as for `NC1=NC(c2ccccc2)(c2ccccn2)C(=O)N1CCCc1ccccc1.O=C(O)C(F)(F)F` (stereo not drawn), the figure is 64%; as for `Cc1cc(N[C@@H](Cc2ccccc2)C(=O)NCc2cccc(F)c2)nc(NCc2ccccc2C)n1.O=C(O)C(F)(F)F`, 75%. `Cc1ccc(Cn2cnc3cc(C(=O)Nc4ccc(-c5ccc(CN(C)C)cc5)cc4)ccc3c2=O)o1` gave an Inhibition of 12%.

Take `COc1cc2c(cc1OC)CN(CCCCc1ccc(NC(=O)c3cc(Cl)cc(Cl)c3)cc1)CC2`: the Inhibition was 4%. `CCCCCN1CCCC(CNS(=O)(=O)c2cccc(C(=O)Nc3ccc(C(F)(F)F)cc3)c2)C1.O=C(O)C(F)(F)F` (stereo not drawn) displayed an Inhibition of 2%. Consider `O=C(/C=C/c1ccc(Cl)c(Cl)c1)NCCCCCN1CCCN(C(=O)Nc2ccc(F)c(F)c2)CC1`, for which the Inhibition is recorded as 0%.

For `Cc1cccc2nc(-c3ccc(-c4cccc(CNCc5cnn(-c6ccccc6)n5)c4)s3)[nH]c12.O=C(O)C(F)(F)F`, the Inhibition amounted to 58%.

`Cl.N=C(NCCc1ccc(Cl)cc1)c1ccc(Cl)c(Cl)c1` showed an Inhibition of 42%.

Consider `COc1ccc(CCNCCCCCNCCCc2ccc(Cl)cc2)cc1OC.Cl`, for which the Inhibition turned out to be 2%. Same read-out and setting: as for `Nc1c(Cl)cc(C(O)CNCCCCCOCCc2ccccc2)cc1C(F)(F)F` (stereo not drawn), the figure is 96%. Still for that read-out and setting: as for `CC(=O)c1c[nH]c(C(=O)Nc2ccc(-c3cn4ccccc4n3)cc2)c1`, the figure is 95%; as for `COc1ccc(Nc2nccc(N3CCC(NC(=O)C(C)c4ccc(Cl)cc4)C3)n2)cc1` (stereo not drawn), 97%.

`Br.CCCc1cc(C)ccc1OCCCON1C(N)=NC(N)=NC1(C)C` showed an Inhibition of 97%.

On to `Oc1c(Br)cc2oc3c(c2c1CNCc1ccccc1)CCCC3`, for which the Inhibition worked out at 74%.

Regarding `O=C(NCC1CCC(C(=O)NCc2cccc(C(F)(F)F)c2)CC1)c1ccc(O)c(-c2ccc(Cl)c(Cl)c2)c1` (stereo not drawn), the Inhibition is 41%. Same read-out and setting: as for `COCCNCc1ncsc1-c1ccc2c(Nc3cc(O)c(Cl)cc3F)ccnc2c1`, the figure is 92%; as for `Cl.Nc1ccc(-c2nc3c(ccc4ccccc43)[nH]2)cc1`, 51%; as for `COc1cc(-c2cc3cc(Cl)c(Cl)cc3[nH]2)ccc1C(=O)NCCC1CCCN1C.O=C(O)C(F)(F)F` (stereo not drawn), 41%. In the case of `O=C(NC1CCCCC1)N(Cc1cccc(-c2ccc(CNC3CCCC3)cc2)c1)C1CCN(Cc2ccccc2)CC1.O=C(O)C(F)(F)F`, the Inhibition came out at 89%. Same read-out and setting: the figure for `COc1ccc2[nH]ccc(=NN=CC=Cc3ccccc3)c2c1` is 99%; for `CCCCCn1c(Sc2ccc(C#N)c([N+](=O)[O-])c2)nnc1-c1cccc(Cl)c1` it is 75%; for `COc1cccc2cc(C(=O)N[C@@H](CC(C)C)C(=O)N[C@H](/C=N/N(C)C(=O)OC(C)(C)C)CC(=O)OC(C)(C)C)oc12` it is 67%.

The molecule `CC(C)c1ncc(-c2ccncc2)c(C2CCC(CNC(=O)c3ccncc3)CC2)n1` (stereo not drawn) showed an Inhibition of 49%.

In turn, `Cc1[nH]c(C)c(-c2ccc(/C=C/c3ccccn3)cc2)c(=O)c1Cl` registered an Inhibition of 96%. For `COc1cc2cc(Cc3cnc(N)nc3N)ccc2c(OC)c1OC.Cl`, the Inhibition is 2%.

On to `C=CCCCNCC(NCCCNc1cc(=O)c2ccccc2[nH]1)c1cc(Br)cc(Br)c1` (stereo not drawn), for which the Inhibition came to 19%. Take `CC(=O)Nc1ccc(OCCN(CC(C)C)c2ccc(C(F)(F)F)c(C#N)c2)c(Cl)c1`: the Inhibition was 95%.

Consider `Cc1ccc(NC(=O)c2ccc(CN3CCCN(CCC(C)C)CC3)cc2)cc1F.O=C(O)C(F)(F)F`, for which the Inhibition came to 31%. Same read-out and setting: the figure for `Cl.N=c1n(Cc2ccccc2)c2ccccc2n1CC(O)c1ccc(Cl)cc1` (stereo not drawn) is 75%.
